Source: PubChem BioAssay
KDM5B inhibitor: Primary screen for KDM5B Histone Demethylases FDH-coupled qHTS. Lysine-specific demethylase 5B (Homo sapiens), Q9UGL1. KDM5B demethylase, FDH-coupled NADH fluorescence (FDH is formaldehyde dehydrogenase). Potency, µM (top dose mostly 57.7 µM), actives largely listed as inhibitors. hit rate 2.6% among 220,000; active = well fitted inhibition curve with a large enough effect; note: nearly all actives have a fitted effect of over 70% in size
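Coupled FDH/NAD⁺ fluorescence readout. KDM5BΔAP 200 nM final; compound titration, 10 min RT preincubation; substrate mix 12.5 µM H3K4me3, 25 µM 2-OG, 50 µM Fe(II), 100 µM ascorbate, 0.25 mM NAD⁺, 0.25 U/mL FDH; ΔRFU over 30 min.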
Numbers stand for hits; n = inactive. Many of the other results were omitted from the sample, so hits are more common in it than they were.

SMILES	KDM5B inhibitor
COCC1CN(C)CC12CCN(Cc1ccncc1F)CC2 (stereo not drawn)	n
Cc1ccc(N2CC(C(=O)OCC(=O)Nc3ccc(C#N)c(Cl)c3)CC2=O)cc1 (stereo not drawn)	n
CCC(CC)c1cc([C@H]2CN3CC[C@H]2C[C@@H]3CNC(=O)CCCC(=O)O)nc(-c2ccncc2)n1	n
CN1CCN(C(=O)Cc2c[nH]c3ncc(-c4cccc(OC(F)(F)F)c4)cc23)CC1	35.5µM
O=C(c1ccc(F)cc1)N1C[C@@H]2C[C@H](C1)c1ccc(C3CCCCC3)c(=O)n1C2	31.6µM
O=C1NC2(CCN(Cc3ccccn3)C2)OCc2ccccc21 (stereo not drawn)	39.8µM
Fc1cccc(CC2CCOC3(CCNCC3)C2)c1 (stereo not drawn)	n
COc1ccc(C(=O)NC[C@H]2C[C@@H]3CCN2C[C@@H]3c2cc(-c3ccccc3Br)nc(C)n2)cc1	n
COc1cccc(CC(=O)N2CCN(CCC(=O)NC(N)=O)CC2)c1	n
CN1C(=O)[C@H]2CN(Cc3cccnc3)C[C@H]2C1=O	n
C#C[C@H]1CN2CC[C@H]1C[C@@H]2CNCc1ccc(OC)cc1	n
O=C(Nc1ccc2n(c1=O)C[C@H]1C[C@@H]2CN(C(=O)c2ccccn2)C1)c1ccccc1	n
COc1cc2c(cc1Oc1ccccc1)NC(=O)C21CCN(c2nccs2)CC1	n
CN1CCN(C(=O)Cc2c[nH]c3ncc(-c4ccccc4Oc4ccccc4)cc23)CC1	39.8µM
Cc1ccc(C)c(NC(=O)c2cn(Cc3ccccc3)nn2)c1	n
COc1ccc(NC(=O)NC[C@H]2C[C@@H]3CCN2C[C@@H]3CN2CCN(c3ncccn3)CC2)cc1	n
CN(C)Cc1ccccc1-c1ccc2n(c1=O)C[C@H]1C[C@@H]2CN(C(=O)c2ccco2)C1	31.6µM
C[N+](C)(C)CC1CCCCC1=O (stereo not drawn)	n
O=[N+]([O-])c1ccc(NCCNS(=O)(=O)c2ccccc2)c2ncccc12	n
CCCS(=O)(=O)Nc1ccc2n(c1=O)C[C@H]1C[C@@H]2CN(C(=O)Nc2ccc(OC)cc2)C1	n
N#Cc1ccc(NC(=O)CSC2=Nc3ccccc3C3CC=NN23)cc1Cl (stereo not drawn)	n
COc1cc2c(cc1OC1CCCC1)NC(=O)C21CCN(C(=O)Cc2ccccc2)CC1	n
O=C(c1ccc(F)cc1)N1C[C@@H]2C[C@H](C1)c1c(-c3cc4ccccc4s3)ccc(=O)n1C2	n
Cc1ncc2c(n1)C[C@@H]1CC[C@H]2N1C(=O)NCc1ccccc1	n
COCCNC(=O)[C@H]1CN2CC[C@H]1C[C@@H]2Cn1cc(CC2CCCCC2)nn1	n
SMILES	KDM5B inhibitor
Cc1cc(C)cc(N2C(=O)NC(=O)C3(Cc4cc(C)ccc4N(C)C3)C2=O)c1 (stereo not drawn)	n
COc1cc2c(cc1CCc1ccccc1)N([S+](=O)([O-])c1ccc3c(c1)CCO3)CC21CCN(C(C)=O)CC1	28.2µM
O=C(Nc1cccc(F)c1)N1C[C@@H]2C[C@H](C1)c1c(-c3ccc(Cl)cc3)ccc(=O)n1C2	n
O=[S+]1([O-])NC2(CCN(Cc3ccncc3)C2)COc2ccncc21 (stereo not drawn)	39.8µM
Cc1ccccc1C(Cn1ccnc1-c1cnc[nH]1)N(C)C (stereo not drawn)	n
COc1cccc(-c2cnc3[nH]cc(CC(=O)N4CCN(C)CC4)c3c2)c1	35.5µM
COc1ccccc1CC(=O)N1CCN(C2CCN(C)C2=O)CC1 (stereo not drawn)	n
CC(C)CNC(=O)CN1CCN(C(=O)Cc2c[nH]c3ccccc23)CC1	n
O=C(c1ccccc1)N1C[C@@H]2C[C@H](C1)c1ccc(C3CCCCC3)c(=O)n1C2	39.8µM
COc1cc2c(cc1OC1CCCC1)NC(=O)C21CCN(Cc2ccccc2)CC1	n
O=S1(=O)NC2(CCN(Cc3ccc(Cl)s3)C2)COc2ccncc21 (stereo not drawn)	n
CSC(C)C(=O)NC(C)Cc1ccc(Br)cc1 (stereo not drawn)	n
CN1CCN(C(=O)COc2ccc3ccccc3c2)CC1	n
O=C(c1ccc(F)cc1)N1C[C@@H]2C[C@H](C1)c1c(C3CCCCC3)ccc(=O)n1C2	n
CCN1CCN(C(=O)Cc2c[nH]c3ccccc23)CC1	n
COc1cc2c(cc1-c1cccnc1)NC(=O)C21CCN(C(C)=O)CC1	n
Cc1nn(C)cc1C1SCC(=O)Nc2c1c(C)nn2-c1ccccc1 (stereo not drawn)	n
O=C(c1ccccc1)N1C[C@@H]2C[C@H](C1)c1c(-c3ccccc3F)ccc(=O)n1C2	n
CN1CCC2(CC1)N1CC3(C)CN2CC(C)(C1)C3=O	n
O=C(Cc1cccc(F)c1)N1CCC2(CC1)NCc1ccccc1-n1ccnc12	n
CCOC(=O)C1=C(N)Oc2c(c(=O)oc3ccccc23)C12C(=O)Nc1ccc(Cl)cc12 (stereo not drawn)	n
CN(C)Cc1cn(C[C@H]2C[C@@H]3CCN2C[C@@H]3C(=O)NC2CC2)nn1	n
COCC(=O)NC[C@H]1C[C@@H]2CCN1C[C@@H]2c1cc(-c2ccccc2)nc(C)n1	n
COCCNC(=O)[C@H]1CN2CC[C@H]1C[C@@H]2Cn1cc(CN(C)C)nn1	n
N#CCCNCc1cccnc1	n
SMILES	KDM5B inhibitor
CCC(CC)c1cc([C@H]2CN3CC[C@H]2C[C@@H]3CNC(=O)Cc2cccs2)nc(-c2ccncc2)n1	n
Cn1nc(-c2ccc(F)cc2)cc1[C@H]1CN2CC[C@H]1C[C@@H]2CNC(=O)Nc1cccc(C#N)c1	n
CCCN1CCN(Cc2cc(C(C)=O)ccc2OC)CC1	n
CC1CCC(c2nnnn2-c2ccccc2)(N2CCOCC2)CC1 (stereo not drawn)	n
COc1cc2c(cc1Oc1ccccc1)NC(=O)C21CCN(c2cnccn2)CC1	31.6µM
c1ccc(CNC2(c3nnnn3-c3ccccc3)CCCCC2)cc1	n
Cc1nc(-c2ccccc2)cc([C@H]2CN3CC[C@H]2C[C@@H]3CNC(=O)CCCC(=O)O)n1	n
O=C(Nc1ccccc1)N1C[C@@H]2C[C@H](C1)c1c(-c3cncnc3)ccc(=O)n1C2	n
N#Cc1cccc(-c2ccc3n(c2=O)C[C@H]2C[C@@H]3CN(C(=O)c3ccc(F)cc3)C2)c1	31.6µM
COc1ccc(-c2cc([C@H]3CN4CC[C@H]3C[C@@H]4CNC(=O)C3CCC3)nc(C)n2)cc1OC	31.6µM
CCNC(=O)NC[C@H]1C[C@@H]2CCN1C[C@@H]2c1cc(-c2ccc(OC)c(OC)c2)nn1C	n
O=C(c1ccn[nH]1)N1[C@H]2CC[C@@H]1c1cnc(-c3ccccc3)nc1C2	n
O[C@H]1[C@H](NCC2CCCC2)[C@@H](c2ccccc2)C[C@H]1O	n
COc1cc2c(cc1Oc1cccc(N(C)C)c1)NC(=O)C21CCN(c2ncc(F)cn2)CC1	31.6µM
COc1cc2c(cc1OC1CCCC1)NC(=O)C21CCN(c2ncccn2)CC1	n
C#CCOc1ccc(CCN)cc1	n
COc1cc2c(cc1Oc1ccccc1)NC(=O)C21CCN(C(=O)c2cnccn2)CC1	n
O=C(Nc1ccc(=O)n2c1[C@@H]1C[C@@H](CN(S(=O)(=O)c3ccccc3)C1)C2)c1ccccc1	n
CN(C)CCCN1CCC(=O)C2CCCCC21 (stereo not drawn)	n
COc1cccn(CC(=O)N2CCN(C)C3(CCNCC3)C2)c1=O	12.6µM
CCOC(=O)C1=C(N)Oc2cc(C)oc(=O)c2C12C(=O)Nc1ccccc12 (stereo not drawn)	n
CC(=O)c1cccc(NC(=O)NC[C@H]2C[C@@H]3CCN2C[C@@H]3c2cc(-c3ccc(F)cc3)nc(C)n2)c1	n
